CYP2C9 inh – human CYP2C9 inhibition; AID 777; P11712; inhibition, % at 5 µM; 96,000 tested, 20% active; CYP2C9 Supersomes, luciferin-H conversion, luminescence;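 active = blocking of liver enzyme CYP2C9 beyond about 50% at 5 µM, limit read from the data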
Target sequence (P11712 whole entry, looked up): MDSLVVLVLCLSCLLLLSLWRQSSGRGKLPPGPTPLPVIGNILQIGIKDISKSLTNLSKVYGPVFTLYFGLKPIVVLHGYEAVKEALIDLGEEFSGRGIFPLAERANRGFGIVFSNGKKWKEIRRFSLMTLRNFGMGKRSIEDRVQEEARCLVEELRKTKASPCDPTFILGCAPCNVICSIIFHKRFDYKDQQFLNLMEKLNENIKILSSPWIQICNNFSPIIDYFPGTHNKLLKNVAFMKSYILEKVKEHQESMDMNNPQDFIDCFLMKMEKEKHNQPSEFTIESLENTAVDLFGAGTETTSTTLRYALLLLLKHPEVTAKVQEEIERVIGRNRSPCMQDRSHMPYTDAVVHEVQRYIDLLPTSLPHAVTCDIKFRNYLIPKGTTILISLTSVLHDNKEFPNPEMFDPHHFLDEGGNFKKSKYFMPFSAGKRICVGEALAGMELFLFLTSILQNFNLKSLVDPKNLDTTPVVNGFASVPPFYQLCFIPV
CYP2C19 act – activators of human cytochrome P450 2C19. P33261. recombinant CYP2C19, luciferin-H EGE luminescence; hits give high values; 0 = fully inhibited enzyme, 1 = untreated enzyme. activation factor at 5 µM. 96,000 tested, under 10 active. AID 1025;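 active = activation factor of at least 2 at 5 µM in the primary screen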
CYP2C19 inhib – inhibitors of human CYP2C19; inhibition, % at 5 µM; 96,000 tested, 21% active; CYP2C19 Supersomes, luciferin-H EGE luminescence, 30 min; AID 778; P33261;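 active = CYP2C19 inhibition above a set limit at 5 µM in the primary screen, cut at about 50% in these data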
PostGolgi ctrl – yeast control strain growth, post-Golgi counter-screen | 98,000 tested, 5% active | efflux-deficient yeast background strain, growth absorbance A615, 16 h | inhibition, % at 10 µM
CYP2C9 activ – activators of human CYP2C9; P11712; recombinant CYP2C9, luciferin-H conversion, luminescence; hits give high values; factor 1 = untreated enzyme, 0 = blocked; activation factor at 5 µM; 96,000 tested, 1.4% active; AID 1024;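 active = activation factor of 2 or more for CYP2C9 at a 5 µM dose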
PostGolgi yeast – growth inhibition of a yeast mutant, post-Golgi transport screen. post-Golgi transport phenotypic cell assay. 98,000 tested, 0.9% active. AID 739. inhibition, % at 10 µM;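 also: yeast cells grown in 1536-well plates; yeast grown about 18 h at 30C before absorbance read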
Hits are given with their value; . = inactive; / = no result shown. Only some compounds are listed: those with a hit (about 32% of all), similar ones and a draw of the others. Rule as the data show it, unless noted: active = inhibition above about 30%; inactive = the rest.

SMILES	CYP2C9 inh	CYP2C19 act	CYP2C19 inhib	PostGolgi ctrl	CYP2C9 activ	PostGolgi yeast
COc1ccc(NC(=O)CCN2CCCCC2)cc1	.	.	.	.	.	.
COc1ccccc1NS(=O)(=O)c1cccc(C(=O)N/N=C(\C)c2ccc(-n3ccnc3)cc2)c1	99	.	100	.	.	.
Cc1cc(Cl)cc(C)c1OCCCCN1CCOCC1	.	.	54	.	.	35
O=C(CSc1nn(-c2ccc(F)cc2)c(=S)s1)N1CCN(C(=O)c2ccco2)CC1	.	.	.	.	.	.
COc1ccc(-c2coc3cc(O)ccc3c2=O)cc1OC	.	.	.	.	2.1	.
O=C(Cc1coc(-c2ccc(F)cc2)n1)NCc1ccccc1	.	.	.	.	.	.
COc1cc(CNCc2ccccn2)ccc1OCc1cccc(Cl)c1	.	.	83.4	.	.	.
CC1CN(Cc2nc3c(c(=O)[nH]c(=O)n3C)n2CC(N)=O)CC(C)O1 (configuration not stated)	.	.	.	.	.	.
Cn1c(NCc2c(O)ccc3ccccc23)nc2ccccc21	.	.	.	.	.	.
CCOC(=O)c1nnn(-c2nc(OC)nc(N3CCCCC3)n2)c1-c1ccccc1	55.5	.	80.2	.	.	.
O=C(Cn1c(=O)n(-c2ccc(F)cc2)c(=O)c2sccc21)N1CCCC1	.	.	.	.	.	.
COc1ccc(N2C(=O)CN=C2Nc2nc(C)cc(C)n2)cc1	.	.	.	.	.	.
COc1cc(C(c2nnnn2C2CCCC2)N2CCN(C)CC2)cc(OC)c1OC (configuration not stated)	.	.	.	.	.	.
COc1cc(C2C3C(C)N(C)C(=O)N(C)C3N(C)C(=O)N2C)ccc1O (configuration not stated)	.	.	87	.	.	.
Nc1nonc1C(=O)NCCNCc1cc(Br)ccc1OCc1ccccc1F	.	.	57.0	.	.	.
C=CCSc1nnc(NC(=O)c2ccc(Cl)nc2)s1	.	.	.	.	.	.
COc1ccc(Br)cc1/C=N/NC(=O)CNC(=O)/C=C/c1ccccc1	.	.	.	.	.	.
COc1ccc2c(=O)c(-c3cnn(-c4ccccc4)c3)c(C)oc2c1	.	.	.	.	.	34
CCCc1cc(=O)[nH]c(SCc2ccccc2Cl)n1	72	.	50	45	.	.
CCOc1ccccc1Oc1coc2cc(OC(=O)c3ccco3)ccc2c1=O	.	.	.	.	.	.
COC(=O)c1[nH]c2cc(OC)c(OC)cc2c1NC(=O)Oc1ccccc1	.	.	.	.	.	.
Cc1sc2nc(CN3CCCC3)nc(N3CCC(C(N)=O)CC3)c2c1C	.	.	.	.	.	.
O=C(c1ccc(Cl)cc1)c1ccc(CN2C(=O)c3ccccc3C2=O)o1	.	.	.	.	.	.
CC(C)OCCCNC(=O)CCc1nc(-c2ccccc2)no1	.	.	.	.	.	.
COc1nc(N(C)C)nc(N(OC)S(=O)(=O)c2ccccc2Cl)n1	72.4	.	89.5	.	.	.
SMILES	CYP2C9 inh	CYP2C19 act	CYP2C19 inhib	PostGolgi ctrl	CYP2C9 activ	PostGolgi yeast
CCSc1nnc(-c2cccc(S(=O)(=O)N(CC)CC)c2)n1Cc1ccccc1	76	.	90	.	.	.
Cc1cnn(-c2cc(Oc3ccccc3)ncn2)c1	.	.	.	.	.	.
C=CCn1c(Cc2csc(N)n2)nnc1SCC(=O)Nc1ccccc1C(F)(F)F	.	.	53	.	.	.
Cc1nc2ncnn2c(C)c1CCC(=O)NCc1ccco1	.	.	.	.	.	.
CCOC(=O)N1CCN(S(=O)(=O)c2cc(OCC(N)=O)c(C)cc2Cl)CC1	.	.	.	.	.	.
O=S(=O)(Cc1ccc(Cl)cc1)N1CCCC1	.	.	93	.	.	.
Cc1c(Cl)cccc1N(CC(=O)NC1CCCCC1)S(C)(=O)=O	70	.	.	.	.	.
